# Results: PubChem BioAssay (EPA / NIEHS)
# Results filed as inconclusive are left out. The source made the active and inactive calls. Rule for the calls, unless noted: active = hit-call score of the fitted dose curve at least 0.9, where 1 is the maximum; inactive = score below 0.9.
# Assays:
# [1] = target: human Vitamin D Receptor (VDR), VDR (gene 7421) (UniProt P11473); test: ATG_VDR_TRANS: Attagene TRANS-FACTORIAL HepG2 Assay for human Vitamin D Receptor (VDR) (AID 2283022; active = hit-call score of the fitted dose curve at least 0.9, where 1 is the maximum)
# Outline: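 Transactivation by an exogenous VDR-Gal4 chimera in transiently transfected HepG2 cells was measured as reporter transcript level 24 hours after chemical treatment. RT-PCR products were analysed by capillary electrophoresis and fitted in the positive direction relative to DMSO.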
# [2] = read-out: Monokine induced gamma interferon (MIG), CXCL9 (gene 4283); test: BSK_3C_MIG: BioMAP Diversity Plus: 3C Assay for Monokine induced gamma interferon (MIG) Biomarker Activity (AID 2283021); details: primary human endothelial cells (HUVEC); actives raise or lower the signal
# Outline: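 HUVEC primary endothelial cultures dosed with chemical; MIG quantified by ELISA at 24 h. Data fitted bidirectionally against DMSO control, with parallel SRB total-protein staining for cytotoxicity.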
# [3] = BSK_3C_SRB: Viability Assessment in the BioMAP Diversity Plus: 3C Assay (AID 2283023); details: primary human endothelial cells (HUVEC);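 note: fitted both ways against DMSO so a hit may be signal rise or drop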
# Outline: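 Cytotoxicity readout in parallel HUVEC 3C cultures: after 24 h compound exposure, cells fixed with 10% TCA, stained with 0.1% SRB and read at 560 nm. Gain or loss relative to DMSO fitted.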
# [4] = read-out: Matrix Metallopeptidase 1 (MMP1), MMP1 (gene 4312); test: BSK_BE3C_MMP1: BioMAP Diversity Plus: BE3C Assay for Matrix Metallopeptidase 1 (MMP1) Biomarker Activity (AID 2283024); details: primary human bronchial epithelial cells; actives raise or lower the signal
# Outline: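 Human primary bronchial epithelial cells (BE3C system) dosed for 24 h; MMP-1 quantified by ELISA. Bidirectional fit against DMSO; cytotoxicity tracked in parallel cultures by SRB total-protein staining.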
# [5] = read-out: Pselectin, SELP (gene 6403); test: BSK_4H_Pselectin: BioMAP Diversity Plus: 4H Assay for Pselectin Biomarker Activity (AID 2283026); details: primary human endothelial cells (HUVEC); actives raise or lower the signal
# Outline: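 Primary human umbilical vein endothelial cells were treated 24 h, and cell-surface P-selectin was then quantified by ELISA. Bidirectional fit versus DMSO; cytotoxicity checked in parallel cultures by SRB total-protein staining.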
# [6] = BSK_4H_SRB: Viability Assessment in the BioMAP Diversity Plus: 4H Assay (AID 2283027); details: primary human endothelial cells (HUVEC);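 note: cells exposed to compound for 24 h before staining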;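 for AC50: curves fitted both ways versus DMSO so AC50 may be loss or gain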
# Outline: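 Human umbilical vein endothelial cells, 24 h after chemical dosing; total protein measured by 0.1% sulforhodamine B staining after 10% TCA fixation, read at 560 nm. Bidirectional fitting against DMSO.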
# [7] = read-out: Thrombomodulin, THBD (gene 7056); test: BSK_3C_Thrombomodulin: BioMAP Diversity Plus: 3C Assay for Thrombomodulin Biomarker Activity (AID 2283029); details: primary human endothelial cells (HUVEC); actives raise or lower the signal
# Outline: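 Human umbilical vein endothelial cells were exposed to chemicals for 24 h; cell-surface thrombomodulin quantified by ELISA, with bidirectional fitting against DMSO baseline.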
# [8] = read-out: Urokinase-type plasminogen activator receptor (uPAR), PLAUR (gene 5329); test: BSK_4H_uPAR: BioMAP Diversity Plus: 4H Assay for Urokinase-type plasminogen activator receptor (uPAR) Biomarker Activity (AID 2283030); details: primary human endothelial cells (HUVEC); actives raise or lower the signal
# Outline: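 uPAR level read by ELISA on HUVEC cultures (BioMAP 4H) 24 h post-dosing, analyzed for gain or loss relative to DMSO. Parallel SRB staining assessed overt cytotoxicity.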
# [9] = BSK_3C_Vis: BioMAP Diversity Plus: 3C Assay for Morphology Visualization (AID 2283025); details: primary human endothelial cells (HUVEC);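 note: fitted both ways so gain or loss versus DMSO counts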;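 for AC50: light microscopy image of cell morphology used as background control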
# Outline: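 Human umbilical vein endothelial cell morphology was inspected by light microscopy 24 h after chemical dosing; scored bidirectionally relative to DMSO.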
# [10] = BSK_BE3C_SRB: Viability Assessment in the BioMAP Diversity Plus: BE3C Assay (AID 2283028); details: primary human bronchial epithelial cells
# Outline: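 Cytotoxicity read-out: SRB (0.1%) staining of TCA-fixed (10%) human lung bronchial epithelial cells, absorbance 560 nm, 24 h post-dosing. Curves fitted both directions relative to DMSO.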
# Sequence of human Vitamin D Receptor (VDR), VDR (gene 7421) (P11473 whole entry, looked up, the tested form may be a part): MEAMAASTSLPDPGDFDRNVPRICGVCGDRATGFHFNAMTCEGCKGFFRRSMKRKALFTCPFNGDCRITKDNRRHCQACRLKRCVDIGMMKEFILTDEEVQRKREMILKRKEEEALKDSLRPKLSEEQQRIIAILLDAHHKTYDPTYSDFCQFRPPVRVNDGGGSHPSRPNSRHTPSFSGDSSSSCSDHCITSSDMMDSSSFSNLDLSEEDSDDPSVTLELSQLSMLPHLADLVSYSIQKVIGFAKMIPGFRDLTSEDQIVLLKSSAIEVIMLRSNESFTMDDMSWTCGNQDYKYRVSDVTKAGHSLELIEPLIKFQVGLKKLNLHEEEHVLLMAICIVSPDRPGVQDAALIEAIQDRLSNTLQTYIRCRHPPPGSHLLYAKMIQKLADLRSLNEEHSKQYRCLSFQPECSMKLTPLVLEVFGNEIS
compound,measurement,setting,value
C=C[C@@H](C)CCC=C(C)C,outcome,[1],inactive
NCCNCCN,outcome,[2],inactive
same,outcome,[3],inactive
same,outcome,[4],inactive
same,outcome,[5],inactive
same,outcome,[6],inactive
same,outcome,[7],inactive
same,outcome,[8],inactive
Cc1ccc(O)c(C(C)(C)C)c1,outcome,[2],inactive
same,AC50,[3],25 µM (active)
same,AC50,[4],28.3 µM (active)
same,AC50,[9],13.4 µM (active)
same,AC50,[5],34.3 µM (active)
same,AC50,[6],33.5 µM (active)
same,AC50,[7],30.8 µM (active)
same,AC50,[8],28.2 µM (active)
CC(C)OP(=O)(CP(=O)(OC(C)C)OC(C)C)OC(C)C,outcome,[1],inactive
CCCCCCOC(=O)CCCCC,outcome,[1],inactive
CC(C)c1cccc(O)c1,outcome,[1],inactive
C[C@H]1C[C@@H]2[C@H]([C@@H](O)C[C@@]3(C)[C@H]2CC[C@]3(O)C(=O)CO)[C@@]2(C)C=CC(=O)C=C12,outcome,[2],inactive
same,outcome,[3],inactive
same,outcome,[4],inactive
same,outcome,[5],inactive
same,outcome,[6],inactive
same,outcome,[10],inactive
same,outcome,[7],inactive
same,outcome,[8],inactive
CC(C)(C#N)c1cc(Cn2cncn2)cc(C(C)(C)C#N)c1,outcome,[1],inactive
C=CC(=O)OCC(O)COc1ccccc1 (centres undefined),outcome,[1],inactive
CCCCCC(CO)CCC (centres undefined),outcome,[1],inactive
CCCC(=O)OCCC(C)CCC=C(C)C (centres undefined),outcome,[1],inactive
CCc1ccc(C=O)cc1,outcome,[1],inactive
NC(N)=NC(=O)c1nc(Cl)c(N)nc1N,outcome,[1],inactive
O=c1[nH]nnc2ccccc12,outcome,[1],inactive
CN1[C@@H]2CC(OC(=O)[C@H](CO)c3ccccc3)C[C@H]1[C@@H]1O[C@@H]12 (some centres undefined),outcome,[1],inactive
O=C(O)c1cn(-c2ccc(F)cc2)c2cc(N3CCNCC3)c(F)cc2c1=O,outcome,[2],inactive
same,outcome,[3],inactive
same,outcome,[4],inactive
same,outcome,[9],inactive
same,outcome,[5],inactive
same,outcome,[6],inactive
same,outcome,[7],inactive
same,outcome,[8],inactive
c1ccc2c(c1)c1cccc3ccc4cccc2c4c31,outcome,[2],inactive
same,outcome,[3],inactive
same,outcome,[4],inactive
same,outcome,[9],inactive
same,outcome,[5],inactive
same,outcome,[6],inactive
same,outcome,[7],inactive
same,outcome,[8],inactive
CCCCOCCOCCSC#N,outcome,[1],inactive
CC(CCO)CCCC(C)(C)O (centres undefined),outcome,[1],inactive
C=CC[N+](C)(C)CC=C,outcome,[1],inactive
O=c1cc(-c2ccccc2)oc2cc(O)cc(O)c12,outcome,[1],inactive
C=CCOC(=O)CCC1CCCCC1,outcome,[2],inactive
same,outcome,[3],inactive
same,outcome,[4],inactive
same,outcome,[5],inactive
same,outcome,[6],inactive
same,outcome,[7],inactive
same,outcome,[8],inactive
CC(C)(C)c1n[nH]c(=S)n(N)c1=O,outcome,[1],inactive
CC(=O)C(C)=O,outcome,[1],inactive
